Test results as given in PubChem BioAssay AID1159580 (chemical genetic matrix, 2015).
“And” between values parts separate entries of the source, which are not always exact repeats. Equal entries are not always repeated. Screen size: about 5,500 compounds; about 2,000 (36%) were called active. Roughly 18% stayed inconclusive and do not appear here. Rule as the data show it: active = normalized growth mostly below about 0.91 (no sharp cut-off); inconclusive = no clear call, values can overlap the other calls; inactive = mostly above about 0.92. The list shows a part of the results.

Experiment: chemical genetic growth profiling, strain panel (AID 1159580);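 also: tested at 20 µM; growth read once vehicle control cultures reached saturation at 30 °C; 1 = growth at the plate median or of vehicle wells; lower values mean less growth of the strain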
Settings: S. cerevisiae deletion strains, growth OD

Measured: normalized growth

Oc1cccc(O)c1
inactive: locus YAL013W, strain DEP1, hits give low values 1.01 | locus YAL021C, strain ccr4, hits give low values 0.951 | locus YAL026C, strain drs2, hits give low values 0.966 | locus YAL030W, strain snc1, hits give low values 0.981 | locus YBL061C, strain skt5, hits give low values 0.981 | locus YBR009C, strain hhf1, hits give low values 0.981 | locus YBR021W, strain FUR4, hits give low values 1.02 | locus YBR023C, strain chs3, hits give low values 0.975 | locus YBR171W, strain sec66, hits give low values 0.983 | locus YBR229C, strain ROT2, hits give low values 1.01 | locus YBR231C, strain swc5, hits give low values 0.99 | locus YBR279W, strain paf1, hits give low values 1 | locus YCL011C, strain gbp2, hits give low values 0.938 | locus YCL016C, strain dcc1, hits give low values 0.956 | locus YCL029C, strain bik1, hits give low values 0.987 | locus YCL061C, strain MRC1, hits give low values 0.95 | locus YCL069W, strain vba3, hits give low values 0.978 | locus YCR088W, strain abp1, hits give low values 0.981 | locus YDL005C, strain med2, hits give low values 0.977 | locus YDL035C, strain GPR1, hits give low values 1.01 | locus YDL040C, strain nat1, hits give low values 0.99 | locus YDL074C, strain BRE1, hits give low values 1.01 | locus YDL101C, strain DUN1, hits give low values 1 | locus YDL134C, strain PPH21, hits give low values 0.999 | locus YDL185W, strain tfp1, hits give low values 0.974 | locus YDL192W, strain arf1, hits give low values 0.987 | locus YDR001C, strain nth1, hits give low values 0.957 | locus YDR069C, strain doa4, hits give low values 0.976 | locus YDR101C, strain arx1, hits give low values 0.981 | locus YDR137W, strain rgp1, hits give low values 0.942 | locus YDR150W, strain NUM1, hits give low values 1.01 | locus YDR159W, strain sac3, hits give low values 0.953 | locus YDR162C, strain NBP2, hits give low values 1 | locus YDR195W, strain ref2 0.993 | locus YDR297W, strain sur2, hits give low values 0.989 | locus YDR318W, strain mcm21, hits give low values 0.985 | locus YDR334W, strain swr1, hits give low values 0.969 | locus YDR335W, strain msn5, hits give low values 0.983 | locus YDR388W, hits give low values 0.986 | locus YDR392W, strain spt3, hits give low values 0.872 | locus YDR502C, strain sam2, hits give low values 0.984 | locus YEL003W, strain gim4, hits give low values 0.985 | locus YEL037C, strain rad23, hits give low values 0.977 | locus YEL061C, strain CIN8 (second series), hits give low values 0.972 | locus YEL061C, strain CIN8, hits give low values 1 | locus YER015W, strain faa2, hits give low values 0.981 | locus YER016W, strain bim1, hits give low values 0.982 | locus YER110C, hits give low values 0.984 | locus YER111C, strain swi4, hits give low values 0.981 | locus YER155C, strain BEM2 (second series), hits give low values 0.973 | locus YER155C, strain BEM2, hits give low values 1 | locus YER167W, strain BCK2, hits give low values 1.01 | locus YFR010W, strain ubp6, hits give low values 0.966 | locus YGL078C, strain dbp3, hits give low values 0.987 | locus YGL086W, strain mad1, hits give low values 0.994 | locus YGL167C, strain pmr1, hits give low values 0.984 | locus YGL173C, strain kem1, hits give low values 0.996 | locus YGL227W, strain vid30, hits give low values 0.981 | locus YGL240W, strain doc1, hits give low values 1.01 | locus YGL248W, strain PDE1, hits give low values 1.01 | locus YGL253W, strain hxk2, hits give low values 0.962 | locus YGR135W, strain pre9, hits give low values 0.986 | locus YGR252W, strain gcn5, hits give low values 0.974 | locus YHR013C, strain ard1, hits give low values 0.947 | locus YHR027C, strain rpn1, hits give low values 0.985 | locus YHR030C, strain SLT2, hits give low values 1.01 and 1.03 | locus YHR079C, strain IRE1 (second series), hits give low values 0.987 | locus YHR079C, strain IRE1, hits give low values 1.05 | locus YHR094C, strain hxt1, hits give low values 0.993 | locus YHR129C, strain ARP1, hits give low values 1.02 | locus YHR142W, strain chs7, hits give low values 0.954 | locus YHR200W, strain rpn10, hits give low values 0.987 | locus YIL066C, strain RNR3, hits give low values 0.999 | locus YIL073C, strain SPO22, hits give low values 0.993 | locus YIL125W, strain kgd1, hits give low values 0.986 | locus YIR030C, strain dcg1, hits give low values 0.991 | locus YJL092W, strain hpr5, hits give low values 0.963 | locus YJL095W, strain BCK1 (second series), hits give low values 0.987 | locus YJL095W, strain BCK1, hits give low values 1.02 and 0.997 | locus YJL115W, strain asf1, hits give low values 0.978 | locus YJL129C, strain trk1, hits give low values 0.974 | locus YJL134W, strain LCB3, hits give low values 1.01 | locus YJL154C, strain vps35, hits give low values 0.977 | locus YJL164C, strain tpk1, hits give low values 0.947 | locus YJL166W, strain qcr8, hits give low values 1 | locus YJL168C, strain set2, hits give low values 0.988 | locus YJL187C, strain SWE1 (second series), hits give low values 1.01 | locus YJL187C, strain SWE1, hits give low values 0.989 | locus YJR043C, strain POL32, hits give low values 1.01
